hgDAF-12 ag: H. glycines DAF-12 receptor agonists, primary screen, cell-based, luminescence, HEK293, GAL4 fusion, UAS-luciferase | Nuclear hormone receptor DAF-12 (Heterodera glycines), GAL4 fusion | HEK293 GAL4-hgDAF12 UAS-luciferase reporter, agonist luminescence; normalized to butyrate control | activation, % at 6.8 µM | actives 1.8% (n = 370,000) | AID 687014, 2013;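 active = activation above a cutoff set at the mean of all screened compounds plus 3 SD, cut at about 10% in these data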;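 note: 0% = DMSO wells and 100% = sodium butyrate wells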
hcDAF12 agonist: H. contortus DAF-12 nuclear receptor activators, primary screen, cell-based, luminescence, HEK293, lit1-tk-luc reporter | actives 1.4% (n = 370,000) | HEK293 hcDAF-12 lit1-tk-luc reporter; 0% DMSO, 100% Δ7-dafachronic acid | activation, % at 6.8 µM;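 active = activation above the mean of all tested compounds plus 3 SD, cut at about 5.5% in these data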;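 note: 100% = response to 3 µM Δ7-dafachronic acid high control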
DAX1 inh-1: DAX1 (NR0B1) inhibitors on StAR promoter, primary screen, cell-based, luminescence, SF-1 (NR5A1), full-length DAX-1; HEK293T StAR-luciferase reporter, SF-1/DAX-1 repression relief; AID 652010, 2013; inhibition, % at 6.8 µM; actives 1.1% (n = 370,000);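 active = inhibition above the mean over all tested compounds plus 3 SD, cut at about 3.6% in these data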;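 note: 0% = DAX-1 cells with DMSO and 100% = cells lacking DAX-1 with DMSO; higher inhibition means more luminescence from relief of DAX-1 repression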
DAX1 inh-2: DAX1 (NR0B1) inhibitors, primary screen, cell-based, HEK293, Gal4-DAX1, luciferase luminescence | actives 0.99% (n = 340,000) | Nuclear receptor subfamily 0 group B member 1 (Homo sapiens), P51843 | inhibition, % at 6.75 µM | HEK293 Gal4-DAX1 luciferase reporter | AID 504766, 2011;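 active = inhibition above the mean over all tested compounds plus 3 SD, cut at about 4.2% in these data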;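 note: 0% = DAX1-transfected cells with DMSO and 100% = empty-vector control cells with DMSO; inhibition shows as a rise in luminescence from relieved DAX1 repression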
ssDAF12 agonist: S. stercoralis DAF-12 nuclear receptor activators, primary screen, cell-based, luminescence, HEK293, GRIP1 co-expression, lit1-tk-luc; actives 1% (n = 370,000); HEK293 ssDAF-12/GRIP1 lit1-tk-luc reporter; % of 3 µM dafachronic acid response; activation, % at 6.8 µM;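 active = activation above the mean over all tested compounds plus 3 SD, cut at about 0.9% in these data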;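 note: 0% = DMSO-only wells and 100% = 3 µM delta7-dafachronic acid wells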
LXR ag: LXR agonists, Gal4 luciferase reporter, confirmation, counter-screen for hcDAF-12 agonist project, cell-based, luminescence, HEK293, H. contortus campaign | shares compounds with hcDAF12 agonist | HEK293 Gal4-LXR tk-luc reporter, 24 h; normalized: DMSO 0%, positive control 100% | activation, % at 6.8 µM | 3,400 tested, under 10 active | AID 743027, 2013;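 active = mean percent activation of the reporter above a cutoff set as the average over tested compounds plus their standard deviation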
Target sequence (P55055 whole entry, looked up, the tested form may be a part): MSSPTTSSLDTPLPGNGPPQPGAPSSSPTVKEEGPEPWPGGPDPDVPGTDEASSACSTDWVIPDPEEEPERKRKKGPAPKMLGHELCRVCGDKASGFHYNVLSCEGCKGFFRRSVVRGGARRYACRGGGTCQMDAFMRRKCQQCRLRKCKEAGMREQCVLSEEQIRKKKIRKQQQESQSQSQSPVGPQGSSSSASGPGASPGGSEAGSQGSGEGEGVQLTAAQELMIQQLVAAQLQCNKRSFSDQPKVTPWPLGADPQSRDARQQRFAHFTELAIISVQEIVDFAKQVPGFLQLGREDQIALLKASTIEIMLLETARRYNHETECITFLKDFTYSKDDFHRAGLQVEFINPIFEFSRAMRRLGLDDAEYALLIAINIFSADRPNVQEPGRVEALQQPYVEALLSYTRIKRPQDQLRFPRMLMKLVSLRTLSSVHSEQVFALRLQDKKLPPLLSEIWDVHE
hcDAF12 conf: H. contortus DAF-12 receptor agonists, confirmation, cell-based, luminescence, HEK293, lit1-tk-luc, triplicate; actives 61% (n = 3,400); activation, % at 6.8 µM; shares compounds with hcDAF12 agonist; HEK293 hcDAF-12 lit1-tk-luc reporter; % of Δ7-dafachronic acid response;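 active = mean activation across triplicate tests above the threshold derived from the earlier primary screen, cut at about 5.5% in these data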;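 note: 0% = DMSO only wells and 100% = 3 µM Δ7-dafachronic acid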
hgDAF12 conf: H. glycines DAF-12 receptor agonists, confirmation, cell-based, luminescence, HEK293, GAL4-LBD fusion. AID 743050, 2013. activation, % at 6.8 µM. actives 80% (n = 3,300). HEK293 GAL4-hgDAF12 luciferase reporter, agonist mode; percent of butyrate response. shares compounds with hgDAF-12 ag;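 active = mean activation over triplicate wells above the hit cutoff derived from the earlier primary screen, cut at about 11% in these data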;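 note: 0% = DMSO low control and 100% = 2 mM sodium butyrate high control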
LXR ag 2: LXR agonists, Gal4 luciferase reporter, confirmation, counter-screen for hgDAF-12 agonist project, cell-based, luminescence, HEK293, H. glycines campaign; shares compounds with hgDAF-12 ag; 24 h; AID 743051, 2013; activation, % at 6.8 µM; 3,300 tested, under 10 active;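 active = mean activation of the triplicate above a set limit carried over from the primary screen, none filed active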
Active calls of the source: *; . = no result given. Most compounds without a hit are left out; they make up all but 4.1% or so of the library.

SMILES	hgDAF-12 ag	hcDAF12 agonist	DAX1 inh-1	DAX1 inh-2	ssDAF12 agonist	LXR ag	hcDAF12 conf	hgDAF12 conf	LXR ag 2
C=CCNc1ncnc2c1cnn2-c1ccc(OC)cc1	14*	6.6*	4.3*	4	0.9*	2	5.8*	17*	1
CN1CCN(S(=O)(=O)c2ccc(NC(=S)NC(=O)C3CCCCC3)cc2)CC1	3	0	-1	0	-1	.	.	.	.
CN(/N=C/c1c[nH]c2ccccc12)c1cnn(-c2ccc(F)c(Cl)c2)c(=O)c1Cl	3	7.2*	1	-1	1	0	1	.	.
Cc1ccc(-c2cc(-c3ccccc3[N+](=O)[O-])[nH]n2)c(O)c1	14*	9.9*	3	5.3*	2.3*	1	9.6*	16*	1
O=S1(=O)CC(N2CCCC2)CN1 (stereo not given)	-2	0	0	.	-2	.	.	.	.
c1ccc(OCc2nc3ccccc3s2)cc1	14*	8.6*	3	5.8*	1.6*	1	5.9*	18*	1
COc1ccc(O)c(-c2cc(-c3ccccc3Cl)[nH]n2)c1	7	7.5*	1	3	0	0	4	.	.
Cc1ccc(Nc2n[nH]c(C)c2[N+](=O)[O-])cc1C	19*	11*	4.4*	4	1.0*	2	6.3*	22*	1
Cc1cc(Oc2cccnc2)ccc1NC(=O)CCc1c[nH]c2ccccc12	-2	3	-1	.	-1	.	.	.	.
O=C(Nc1ccccc1)c1cc2ccccc2o1	19*	13*	3	-1	1.9*	2	17*	22*	1
C/C(=N\NC(=O)c1cccc2ccccc12)c1cccs1	1	-1	1	1	0	.	.	.	.
CCOc1ccc(-n2c(COc3ccc(C)cc3)nnc2SCC(=O)Nc2ccc(F)c(F)c2)cc1	-1	0	-1	.	-1	.	.	.	.
COC(=O)[C@]12C[C@H](CC(=O)N3CCC(c4ccccc4)CC3)C(=O)N(CCC3=CCCCC3)C1=C[C@H](COCc1ccccc1)O[C@@H]2C	3	0	0	.	-1	.	.	.	.
CCOc1cc(C2NN=C(c3ccccc3)S2)ccc1OCc1ccccc1Cl (stereo not given)	16*	8.7*	3	5.9*	1.4*	2	9.2*	16*	1
CN(C(=O)c1cccc(NC(=O)Cc2ccc(NC(=O)C3CCCN(C(=O)C4CCCCC4)C3)cc2)c1)C1CC1 (stereo not given)	1	0	-1	0	-1	.	.	.	.
O=S1(=O)c2ccc(N3CCC[C@@H]3CO)cc2OCCCN1C1CC1	4	-1	0	.	-1	.	.	.	.
Cc1ccnc(Nc2nc(-c3ccccc3)cs2)c1	15*	7.8*	1	4	1	2	5.9*	15*	1
C=CCN=C1NC(c2ccc(C(F)(F)F)cc2)C(C(=O)OC)=C(C)N1C (stereo not given)	2	-1	-1	.	-1	.	.	.	.
Clc1ccccc1-c1cc2nc(NCCCn3ccnc3)ccn2n1	8	7.2*	1	.	0	1	3	.	.
COCC(=O)NNC(=O)c1ccccc1OC	1	3	0	-1	0	.	.	.	.
COc1ccc(N2C[C@@]3(O)CC[C@@H](O)[C@@H](OC)[C@@H]3[C@@]2(C)[C@H](O)CC=C(C)C)cc1	0	1	-1	.	-1	.	.	.	.
O=C(O)c1cc(N/N=C/c2ccc(-c3ccccc3)cc2)ccc1Cl	24*	11*	2	3	1.3*	2	12*	25*	1
CSc1nnc(-c2cc3c(s2)-c2ccccc2CC3)o1	11*	9.8*	3	3	2.6*	1	11*	.	.
O=C(Nc1ccc2ccccc2c1)c1cccc(F)c1	14*	8.9*	3	4	0	1	7.3*	16*	1
Cc1ccc(Nc2nc3ccccc3s2)c(C)c1	21*	9.1*	4	0	1.2*	2	9.6*	22*	1
SMILES	hgDAF-12 ag	hcDAF12 agonist	DAX1 inh-1	DAX1 inh-2	ssDAF12 agonist	LXR ag	hcDAF12 conf	hgDAF12 conf	LXR ag 2
COc1ccc(-c2csc(Nc3cccc(C)n3)n2)cc1C	14*	6.7*	2	2	0	1	6.0*	17*	1
CC(=O)C1(C(=O)N2CCOCC2)CC(c2ccccc2C(F)(F)F)=NO1 (stereo not given)	3	-2	0	.	-1	.	.	.	.
O=C(Cc1c[nH]c2ccccc12)Nc1ccc(Nc2cccnc2)c(-c2cc(F)cc(F)c2)c1	-1	-1	-2	.	-1	.	.	.	.
Nc1ccc2cc3[nH]c4cc(N)ccc4c3nc2c1	35*	19*	-2	-1	3.0*	3.5*	15*	20*	1
O=C(Nc1nc2c(F)cc(F)cc2s1)c1ccccn1	13*	7.0*	2	-2	1	1	4	.	.
CCOC(=O)c1cn2nc(Oc3ccc(C(=O)OC)cc3)ccc2n1	0	0	0	-1	-1	.	.	.	.
COc1cccc(Nc2nc(-c3cccnc3)cs2)c1	14*	13*	2	4.4*	1.7*	1	8.2*	17*	1
O=C(O)CN=C(NS(=O)(=O)c1ccc(Cl)cc1)c1ccccc1	-1	-1	0	-1	0	.	.	.	.
O=C(CSc1nnc(-c2cccnc2)n1-c1ccc(Cl)cc1)c1ccc(F)cc1	1	-1	-1	.	-2	.	.	.	.
CC(C)(C)OC(=O)N1C[C@@]23C[C@H](c4cccc(F)c4)[C@@H](C[C@@H]2S1(=O)=O)O3	-2	-2	0	.	-1	.	.	.	.

Compound activity (PubChem)
